Results on 30 compounds are retold here after PubChem BioAssay AID720706 (Broad Institute, 2013).

The campaign covered roughly 350,000 compounds. About 5,500 (1.6%) were called active.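 Rule for the calls: active = significant combined selectivity score with lowered wild-type GFP, culture density cut under 30%, mutant RFP and density less affected; inactive = any of these conditions unmet.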 This excerpt belongs to a sample that is enriched for actives.

The assay is described as follows: reduced GFP signal of wild-type E. coli, primary screen, bacterial rRNA inhibitor project, GFP/RFP fluorescence, OD600, single point (AID 720706). Particulars: E. coli WT GFP vs humanized-ribosome RFP mutants, 24 h; GFP signal change (wild-type ribosome): stronger effect = lower value, DMSO median 0, no signal -100; OD600 change: measured here: OD600 growth, DMSO median 0, no signal -100; RFP signal change: measured here: RFP humanized mutant strains, DMSO median 0, no signal -100, concentration not given here.
As for `Cc1cc2cc(CN(Cc3cccs3)Cc3nnnn3CC3CCCO3)c(=O)[nH]c2cc1C` (stereo not given), the GFP signal change (wild-type ribosome) was -7.06% (inactive), the OD600 change is -4.84% and the RFP signal change was -2.86%.
Regarding `CN(C)C(=O)C[C@H]1C[C@@H]2c3cc(NC(=O)CC4CC4)ccc3O[C@@H]2[C@@H](CO)O1`, the GFP signal change (wild-type ribosome) is 1.34% (inactive), the OD600 change was 0.566% and the RFP signal change is 1.23%.
For `C[C@@H]1CN([C@@H](C)CO)C(=O)c2cccc(N(C)C)c2O[C@@H]1CN(C)S(C)(=O)=O` the same measures were 0.068% (inactive), 11.7% and 1.6%.
For `Cc1ccc(CNC(=O)c2cc(-c3ccccc3C)n(CC3CC(c4cccc([N+](=O)[O-])c4)=NO3)n2)cc1` (stereo not given) the same measures were 6.99% (inactive), 10.7% and -2.49%.
On to `C[C@@H]1CN([C@H](C)CO)C(=O)c2cccc(NC(=O)Nc3ccc(F)cc3)c2O[C@@H]1CN(C)C(=O)Nc1ccc(C(F)(F)F)cc1`, for which the GFP signal change (wild-type ribosome) is -3.92% (inactive), the OD600 change was -1.07% and the RFP signal change was -2.09%.
For `Cc1ccc2sc(NNC(=O)c3ccc4c(c3)OCCO4)nc2c1C` the same measures were -7.09% (inactive), -13.5% and 7.46%.
For `COc1ccc(NC(=O)CN(Cc2ccccc2)S(C)(=O)=O)cc1OC` the same measures were 7.38% (inactive), 3.04% and 2.82%.
On to `COCc1cn(CC[C@H]2CC[C@H](NC(=O)Cc3cccnc3)[C@H](CO)O2)nn1`, for which the GFP signal change (wild-type ribosome) was -2.43% (inactive), the OD600 change came out at -1.71% and the RFP signal change worked out at -2.1%.
As for `N#CCSc1nn(-c2ccc(F)cc2)c(=S)s1`, the GFP signal change (wild-type ribosome) is -34% (active), the OD600 change was -20.7% and the RFP signal change was -5.63%.
Take `O=C(NCCCc1ccccc1)C(=O)c1c[nH]c2ccccc12`: the GFP signal change (wild-type ribosome) is 0.21% (inactive), the OD600 change is -1.22% and the RFP signal change was determined as -2.69%.
For `COc1ccc(CNC(=O)C[C@@H]2C=C[C@@H](NC(=O)c3ccc4c(c3)OCO4)[C@@H](CO)O2)cc1` the same measures were 3.42% (inactive), 5.74% and -0.879%.
In the case of `C[C@@H]1CN([C@H](C)CO)C(=O)c2cc(C#CCN(C)C)cnc2O[C@H]1CN(C)C(=O)NC1CCCC1`, the GFP signal change (wild-type ribosome) was 3.54% (inactive), the OD600 change amounted to 11.4% and the RFP signal change is -1.39%.
As for `CCCc1cc(=O)oc2cc(OCC(=O)Nc3ccc(CN4CCOCC4)cc3)c(Cl)cc12`, the GFP signal change (wild-type ribosome) was 0.107% (inactive), the OD600 change was 0.304% and the RFP signal change is -1.17%.
For `CCCC#Cc1ccc([C@H]2[C@H]3CN(C(=O)Nc4cc(F)ccc4F)CC(=O)N3[C@H]2CO)cc1` the same measures were -18.4% (inactive), -50.2% and 11.1%.
For `COc1cc(/C=C/C(=O)N2CCc3ccccc3C2)cc(OC)c1OC` the same measures were -21.8% (active), -16.9% and 0.83%.
For `O=C(COC(=O)Cc1ccc(Cl)cc1Cl)NCc1ccco1` the same measures were -17.4% (inactive), -6.25% and 0.815%.
For the compound `O=C(NCCNc1ccccc1[N+](=O)[O-])c1ccccc1F`, the GFP signal change (wild-type ribosome) was -8.66% (inactive), the OD600 change was 7.69% and the RFP signal change came out at -6.27%.
Regarding `C[C@H](CO)N1C[C@H](C)[C@H](CN(C)C)Oc2ccc(NC(=O)c3ccncc3)cc2CC1=O`, the GFP signal change (wild-type ribosome) is 2.76% (inactive), the OD600 change stood at 14.2% and the RFP signal change turned out to be 0.42%.
For `O=C(CCCO)N/N=C/c1cc(Br)ccc1O` the same measures were -15.6% (active), 11.6% and 1.76%.
For the compound `CCc1c(C)c2ccc(OC3CCCCC3=O)cc2oc1=O` (stereo not given), the GFP signal change (wild-type ribosome) was 1.77% (inactive), the OD600 change worked out at -3.25% and the RFP signal change is 1.07%.
For `O=S(=O)([N-]c1nc2ccccc2nc1-[n+]1ccc(Cc2ccccc2)cc1)c1ccc(Br)s1` the same measures were -29.2% (active), -18.6% and -0.481%.
`O=C(O)c1ccccc1-c1ccccc1C(=O)NCCc1ccccc1`: the GFP signal change (wild-type ribosome) was 7.6% (inactive), the OD600 change is 2.74% and the RFP signal change is 2.49%.
For `C[C@H](CO)N1C[C@H](C)[C@H](CN(C)C(=O)C2CC2)Oc2ncc(C#Cc3ccccc3)cc2C1=O` the same measures were -0.859% (inactive), 2.9% and -0.79%.
As to `CN(C)C(=O)c1ccc(-c2ccccc2[C@H]2[C@@H](CO)N(C(=O)C3CCCCC3)[C@H]2C#N)cc1`, the GFP signal change (wild-type ribosome) was -3.32% (inactive), the OD600 change was 0.601% and the RFP signal change was -4.88%.
For `COc1ccc2c(c1)c1ncn(Cc3ccccn3)c(=O)c1n2C`, the GFP signal change (wild-type ribosome) is -22.5% (active), the OD600 change is -10.5% and the RFP signal change was -3.41%.
For `COc1ccc(/C=N/NC(=O)C2CC2)c(OC)c1OC`, the GFP signal change (wild-type ribosome) was 20.9% (inactive), the OD600 change is 9.1% and the RFP signal change turned out to be -1.71%.
For `O=C([C@@H]1[C@@H](CO)[C@@H]2Cn3c(ccc(C4=CCCCC4)c3=O)[C@H]1N2Cc1nccs1)N1CCCCC1` the same measures were -2.47% (inactive), 3.59% and 1.3%.
In the case of `COc1ccc(C(=O)CC(=O)c2ccc(C)cc2)c(O)c1`, the GFP signal change (wild-type ribosome) was -49% (inactive), the OD600 change is -75.2% and the RFP signal change is -24.9%.
Take `C[C@@H]1CN([C@@H](C)CO)C(=O)c2cc(NS(=O)(=O)c3ccccc3)ccc2O[C@@H]1CN(C)Cc1ccc(C(=O)Nc2ccccc2N)cc1`: the GFP signal change (wild-type ribosome) was -20.2% (active), the OD600 change amounted to -5.29% and the RFP signal change is 5.46%.
Consider `C=CCc1c(C)nc2cc(-c3ccccc3)[nH]n2c1=O`, for which the GFP signal change (wild-type ribosome) was -6.23% (inactive), the OD600 change turned out to be -4.26% and the RFP signal change came to -2.25%.
